Of roughly 8,800 targets only a part is listed; those with a hit were picked by preference. About 0.5% of all pairs of compound and target were hits. Unmarked numbers belong to inactive results.
Assays:
Assay in all cases: log2 fold change, soluble protein after heating vs DMSO (PISA); higher = thermal stabilisation; K562 lysate, 10 uM; active = over 0.2 and 3.5 SD of the protein, either way, in both replicates (recomputed)
lapatinib = compound: CS(=O)(=O)CCNCc1ccc(-c2ccc3ncnc(Nc4ccc(OCc5cccc(F)c5)c(Cl)c4)c3c2)o1 [lapatinib]
Method in brief: (§1)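 Soluble protein was defined as the supernatant remaining after 21,000xg for 90 min, following pooling of heated aliquots and adjustment to 0.5% NP-40 at 4°C. Before that, crude K562 extract at 1 mg/mL protein in PBS pH 7.4 with 1 mM MgCl2 was treated with 10 μM compound for 30 min and heated for 3 min across 48°C-58°C. Quantification used TMTpro 16plex LC-MS/MS with channel sums equalised, and values are log-two fold changes in thermal stability relative to solvent controls from duplicates.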

pictilisib = compound: CS(=O)(=O)N1CCN(Cc2cc3nc(-c4cccc5[nH]ncc45)nc(N4CCOCC4)c3s2)CC1 [pictilisib]
Method in brief: as §1

crizotinib = compound: C[C@@H](Oc1cc(-c2cnn(C3CCNCC3)c2)cnc1N)c1c(Cl)ccc(F)c1Cl [crizotinib]
Method in brief: as §1

[1] = compound: C[C@H](C1=CC=C(C=C1)C(=O)NC2=C3C=CNC3=NC=C2)N
Method in brief: as §1

duvelisib = compound: C[C@H](Nc1ncnc2nc[nH]c12)c1cc2cccc(Cl)c2c(=O)n1-c1ccccc1 [duvelisib]
Method in brief: as §1

gandotinib = compound: Cc1cc(Nc2cc(CN3CCOCC3)c3nc(C)c(Cc4ccc(Cl)cc4F)n3n2)n[nH]1 [gandotinib]
Method in brief: as §1

tozasertib = compound: Cc1cc(Nc2cc(N3CCN(C)CC3)nc(Sc3ccc(NC(=O)C4CC4)cc3)n2)n[nH]1 [tozasertib]
Method in brief: as §1

doramapimod = compound: Cc1ccc(-n2nc(C(C)(C)C)cc2NC(=O)Nc2ccc(OCCN3CCOCC3)c3ccccc23)cc1 [doramapimod]
Method in brief: as §1

bafetinib = compound: Cc1ccc(NC(=O)c2ccc(CN3CC[C@H](N(C)C)C3)c(C(F)(F)F)c2)cc1Nc1nccc(-c2cncnc2)n1 [bafetinib]
Method in brief: as §1

[2] = compound: Cc1cccc(CC(=O)N2CCc3c2ccc(-c2cn(C)c4ncnc(N)c24)c3F)n1
Method in brief: as §1

nilotinib = compound: Cc1cn(-c2cc(NC(=O)c3ccc(C)c(Nc4nccc(-c5cccnc5)n4)c3)cc(C(F)(F)F)c2)cn1 [nilotinib]
Method in brief: as §1

[3] = compound: Cc1nc(Nc2n[nH]c3c2CN(C(=O)N[C@H](CN(C)C)c2ccccc2)C3(C)C)c2sccc2n1
Method in brief: as §1

dasatinib = compound: Cc1nc(Nc2ncc(C(=O)Nc3c(C)cccc3Cl)s2)cc(N2CCN(CCO)CC2)n1 [dasatinib]
Method in brief: as §1

[4] = compound: Cc1ncc(-c2ccnc(Nc3ccc(S(C)(=O)=O)cc3)n2)n1C(C)C
Method in brief: as §1

[5] = compound: Cn1cc(-c2ccc3c(c2)CCN3C(=O)Cc2cccc(C(F)(F)F)c2)c2c(N)ncnc21
Method in brief: as §1

quisinostat = compound: Cn1cc(CNCC2CCN(c3ncc(C(=O)NO)cn3)CC2)c2ccccc21 [quisinostat]
Method in brief: as §1

tipifarnib = compound: Cn1cncc1[C@@](N)(c1ccc(Cl)cc1)c1ccc2c(c1)c(-c1cccc(Cl)c1)cc(=O)n2C [tipifarnib]
Method in brief: as §1

[6] = compound: NC(=O)Nc1cc(-c2cccc(F)c2)sc1C(=O)N[C@H]1CCCNC1
Method in brief: as §1

[7] = compound: NC(=O)c1cnc(N[C@@H]2CCCC[C@@H]2N)nc1Nc1cccc(-n2nccn2)c1
Method in brief: as §1

[8] = compound: NC1(c2ccc(-c3nc4ccn5c(=O)[nH]nc5c4cc3-c3ccccc3)cc2)CCC1
Method in brief: as §1

Sequence of UniProt Q9H1K0 (Q9H1K0 whole entry, looked up): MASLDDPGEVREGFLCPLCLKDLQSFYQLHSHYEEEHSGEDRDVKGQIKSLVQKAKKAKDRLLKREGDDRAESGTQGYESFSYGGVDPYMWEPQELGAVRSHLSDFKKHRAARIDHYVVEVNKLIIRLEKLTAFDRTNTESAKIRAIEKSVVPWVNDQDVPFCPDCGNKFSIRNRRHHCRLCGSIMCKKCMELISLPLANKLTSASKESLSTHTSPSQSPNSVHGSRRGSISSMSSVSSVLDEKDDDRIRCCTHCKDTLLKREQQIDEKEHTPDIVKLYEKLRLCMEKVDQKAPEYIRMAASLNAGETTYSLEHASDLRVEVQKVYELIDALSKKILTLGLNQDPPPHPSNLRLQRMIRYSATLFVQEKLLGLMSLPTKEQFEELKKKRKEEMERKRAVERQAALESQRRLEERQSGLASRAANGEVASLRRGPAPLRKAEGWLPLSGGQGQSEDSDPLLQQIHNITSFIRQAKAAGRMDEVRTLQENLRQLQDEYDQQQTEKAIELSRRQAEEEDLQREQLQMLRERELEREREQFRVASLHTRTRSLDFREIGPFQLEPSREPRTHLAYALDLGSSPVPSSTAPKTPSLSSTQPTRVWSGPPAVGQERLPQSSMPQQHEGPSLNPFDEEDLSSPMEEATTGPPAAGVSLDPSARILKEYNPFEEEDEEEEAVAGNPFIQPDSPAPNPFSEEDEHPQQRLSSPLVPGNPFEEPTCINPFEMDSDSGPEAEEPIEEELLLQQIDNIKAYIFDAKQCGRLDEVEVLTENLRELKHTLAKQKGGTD
Sequence of UniProt Q86U06 (Q86U06 whole entry, looked up): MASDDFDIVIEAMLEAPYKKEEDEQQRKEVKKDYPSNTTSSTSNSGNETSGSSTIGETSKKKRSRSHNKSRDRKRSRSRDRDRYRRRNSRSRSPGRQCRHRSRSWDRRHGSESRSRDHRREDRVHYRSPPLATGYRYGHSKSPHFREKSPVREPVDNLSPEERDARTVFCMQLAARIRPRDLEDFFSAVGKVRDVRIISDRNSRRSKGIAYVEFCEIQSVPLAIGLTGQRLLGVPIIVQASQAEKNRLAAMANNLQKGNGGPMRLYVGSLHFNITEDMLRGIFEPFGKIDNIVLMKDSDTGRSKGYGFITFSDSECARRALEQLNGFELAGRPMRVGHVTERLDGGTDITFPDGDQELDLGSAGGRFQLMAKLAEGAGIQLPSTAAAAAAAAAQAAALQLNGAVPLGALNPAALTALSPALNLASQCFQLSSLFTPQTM
Sequence of UniProt Q6UVJ0 (Q6UVJ0 whole entry, looked up): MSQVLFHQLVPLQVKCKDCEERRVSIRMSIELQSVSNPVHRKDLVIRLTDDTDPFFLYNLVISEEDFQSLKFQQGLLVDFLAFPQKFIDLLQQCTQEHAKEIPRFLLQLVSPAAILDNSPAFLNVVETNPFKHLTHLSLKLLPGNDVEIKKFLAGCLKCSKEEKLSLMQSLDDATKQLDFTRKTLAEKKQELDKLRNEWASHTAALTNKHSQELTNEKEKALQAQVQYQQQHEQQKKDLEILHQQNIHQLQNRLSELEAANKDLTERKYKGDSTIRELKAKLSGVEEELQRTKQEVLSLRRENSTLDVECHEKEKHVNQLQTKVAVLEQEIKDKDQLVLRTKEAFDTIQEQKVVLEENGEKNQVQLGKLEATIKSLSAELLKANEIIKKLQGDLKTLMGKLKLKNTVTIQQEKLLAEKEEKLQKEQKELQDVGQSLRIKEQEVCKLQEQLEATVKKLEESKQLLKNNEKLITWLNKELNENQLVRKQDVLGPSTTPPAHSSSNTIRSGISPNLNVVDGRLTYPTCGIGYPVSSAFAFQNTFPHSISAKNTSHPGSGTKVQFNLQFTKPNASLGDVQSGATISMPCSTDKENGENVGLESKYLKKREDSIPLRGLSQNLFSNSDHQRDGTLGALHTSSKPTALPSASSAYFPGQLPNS
Sequence of UniProt Q8N122 (Q8N122 whole entry, looked up): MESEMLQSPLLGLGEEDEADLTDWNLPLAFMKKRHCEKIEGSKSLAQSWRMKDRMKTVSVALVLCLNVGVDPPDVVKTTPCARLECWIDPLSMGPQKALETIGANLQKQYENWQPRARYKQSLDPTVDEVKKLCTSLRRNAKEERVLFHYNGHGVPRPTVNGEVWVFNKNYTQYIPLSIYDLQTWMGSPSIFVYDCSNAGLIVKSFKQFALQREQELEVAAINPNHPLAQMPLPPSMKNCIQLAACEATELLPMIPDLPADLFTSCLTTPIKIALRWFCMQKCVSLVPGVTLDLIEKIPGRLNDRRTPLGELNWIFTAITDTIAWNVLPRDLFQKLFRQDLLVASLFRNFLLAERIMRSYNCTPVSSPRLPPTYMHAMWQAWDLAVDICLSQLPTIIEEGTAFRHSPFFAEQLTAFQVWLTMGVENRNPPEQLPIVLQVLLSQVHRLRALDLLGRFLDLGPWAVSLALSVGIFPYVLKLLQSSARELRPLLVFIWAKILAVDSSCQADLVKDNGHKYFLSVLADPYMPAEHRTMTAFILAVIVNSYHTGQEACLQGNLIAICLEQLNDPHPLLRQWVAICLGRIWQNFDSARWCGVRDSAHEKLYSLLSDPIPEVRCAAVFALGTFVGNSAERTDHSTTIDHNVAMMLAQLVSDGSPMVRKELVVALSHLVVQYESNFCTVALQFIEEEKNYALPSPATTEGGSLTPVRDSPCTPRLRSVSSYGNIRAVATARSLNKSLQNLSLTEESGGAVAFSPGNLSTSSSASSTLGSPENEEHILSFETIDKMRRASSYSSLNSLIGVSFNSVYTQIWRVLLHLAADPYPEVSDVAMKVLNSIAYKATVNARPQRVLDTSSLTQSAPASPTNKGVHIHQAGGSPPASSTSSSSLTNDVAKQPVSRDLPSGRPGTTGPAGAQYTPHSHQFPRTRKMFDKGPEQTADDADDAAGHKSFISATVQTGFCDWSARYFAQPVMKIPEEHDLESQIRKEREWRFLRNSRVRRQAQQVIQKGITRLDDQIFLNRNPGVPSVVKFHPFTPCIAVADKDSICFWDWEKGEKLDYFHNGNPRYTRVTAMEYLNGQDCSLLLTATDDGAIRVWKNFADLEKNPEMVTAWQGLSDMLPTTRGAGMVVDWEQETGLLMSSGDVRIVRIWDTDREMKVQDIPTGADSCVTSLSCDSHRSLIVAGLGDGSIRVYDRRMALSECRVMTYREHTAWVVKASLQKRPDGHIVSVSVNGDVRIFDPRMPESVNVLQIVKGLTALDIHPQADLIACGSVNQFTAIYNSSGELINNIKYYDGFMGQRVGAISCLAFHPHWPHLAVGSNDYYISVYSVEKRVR
Sequence of UniProt Q5TBB1 (Q5TBB1 whole entry, looked up): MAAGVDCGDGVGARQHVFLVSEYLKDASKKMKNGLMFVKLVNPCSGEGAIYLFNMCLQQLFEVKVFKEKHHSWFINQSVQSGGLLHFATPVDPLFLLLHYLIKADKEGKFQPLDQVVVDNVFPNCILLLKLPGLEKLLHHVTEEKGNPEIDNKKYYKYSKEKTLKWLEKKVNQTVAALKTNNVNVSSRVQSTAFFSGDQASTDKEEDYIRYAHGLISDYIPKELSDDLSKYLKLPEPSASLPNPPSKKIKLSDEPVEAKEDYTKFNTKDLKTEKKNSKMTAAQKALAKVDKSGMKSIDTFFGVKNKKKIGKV
Sequence of UniProt Q9H7N4 (Q9H7N4 whole entry, looked up): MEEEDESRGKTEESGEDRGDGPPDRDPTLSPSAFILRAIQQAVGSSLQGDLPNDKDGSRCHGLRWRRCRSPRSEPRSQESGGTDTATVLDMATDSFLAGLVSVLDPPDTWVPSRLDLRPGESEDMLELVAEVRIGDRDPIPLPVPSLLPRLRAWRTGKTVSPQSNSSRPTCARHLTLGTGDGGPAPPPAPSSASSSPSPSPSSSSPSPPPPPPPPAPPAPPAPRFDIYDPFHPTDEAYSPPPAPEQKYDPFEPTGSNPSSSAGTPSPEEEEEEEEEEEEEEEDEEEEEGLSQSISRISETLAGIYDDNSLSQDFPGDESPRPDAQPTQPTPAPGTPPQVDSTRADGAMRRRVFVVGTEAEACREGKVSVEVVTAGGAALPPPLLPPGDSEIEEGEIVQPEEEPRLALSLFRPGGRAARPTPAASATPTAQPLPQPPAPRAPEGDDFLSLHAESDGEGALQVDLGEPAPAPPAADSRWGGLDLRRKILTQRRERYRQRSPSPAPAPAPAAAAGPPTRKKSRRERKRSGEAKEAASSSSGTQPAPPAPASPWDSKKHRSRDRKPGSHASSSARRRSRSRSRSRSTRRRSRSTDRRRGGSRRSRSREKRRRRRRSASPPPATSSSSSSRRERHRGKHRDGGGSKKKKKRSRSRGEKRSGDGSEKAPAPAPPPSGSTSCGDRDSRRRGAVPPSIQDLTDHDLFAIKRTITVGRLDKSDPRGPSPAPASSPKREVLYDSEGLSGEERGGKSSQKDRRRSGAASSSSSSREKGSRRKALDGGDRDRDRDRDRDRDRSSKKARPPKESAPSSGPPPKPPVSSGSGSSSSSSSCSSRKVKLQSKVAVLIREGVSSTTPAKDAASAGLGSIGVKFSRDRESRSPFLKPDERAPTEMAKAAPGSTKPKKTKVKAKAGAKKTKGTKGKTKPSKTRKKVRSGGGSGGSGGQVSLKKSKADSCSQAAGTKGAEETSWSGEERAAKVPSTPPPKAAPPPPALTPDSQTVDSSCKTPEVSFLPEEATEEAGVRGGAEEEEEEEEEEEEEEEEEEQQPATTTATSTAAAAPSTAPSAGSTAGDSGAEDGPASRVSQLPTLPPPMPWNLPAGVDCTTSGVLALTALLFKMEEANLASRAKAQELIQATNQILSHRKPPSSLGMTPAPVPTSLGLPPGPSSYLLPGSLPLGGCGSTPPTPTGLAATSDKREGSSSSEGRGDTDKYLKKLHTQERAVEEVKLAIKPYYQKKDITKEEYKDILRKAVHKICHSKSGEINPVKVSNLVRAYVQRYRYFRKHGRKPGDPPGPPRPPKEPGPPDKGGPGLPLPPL
Sequence of UniProt Q9NR31 (Q9NR31 whole entry, looked up): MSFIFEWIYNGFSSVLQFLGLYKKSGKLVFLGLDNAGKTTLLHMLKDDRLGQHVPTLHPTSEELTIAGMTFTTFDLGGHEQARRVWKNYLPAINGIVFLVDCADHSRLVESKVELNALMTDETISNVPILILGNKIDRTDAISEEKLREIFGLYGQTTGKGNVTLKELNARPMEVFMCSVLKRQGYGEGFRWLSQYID

Row | Target | log2 fold change (lapatinib) | log2 fold change (pictilisib) | log2 fold change (crizotinib) | log2 fold change [1] | log2 fold change (duvelisib) | log2 fold change (gandotinib) | log2 fold change (tozasertib) | log2 fold change (doramapimod) | log2 fold change (bafetinib) | log2 fold change [2] | log2 fold change (nilotinib) | log2 fold change [3] | log2 fold change (dasatinib) | log2 fold change [4] | log2 fold change [5] | log2 fold change (quisinostat) | log2 fold change (tipifarnib) | log2 fold change [6] | log2 fold change [7] | log2 fold change [8]
1 | RNASEH2B (UniProt Q5TBB1) | 0.001 | 0.039 | -0.049 | 0.126 | 0.03 | -0.126 | 0.055 | 0.041 | 0.027 | -0.064 | 0.024 | 0.007 | -0.024 | -0.001 | -0.011 | -0.059 | -0.009 | 0.037 | 0.004 | -0.015
2 | RBSN (UniProt Q9H1K0) | -0.008 | -0.024 | -0.012 | -0.032 | 0.093 | 0.019 | 0.13 | -0.026 | 0.026 | 0.059 | -0.047 | 0.057 | -0.106 | 0.034 | -0.004 | -0.04 | -0.036 | 0.05 | 0.039 | 0.029
3 | RAP1B (UniProt F5GZG1) | 0.003 | 0.02 | -0.022 | -0.313 | 0.016 | 0.127 | 0.103 | -0.115 | -0.098 | 0.201 | 0.012 | -0.066 | 0.05 | -0.253 | 0.047 | -0.011 | -0.058 | 0.087 | -0.019 | -0.029
4 | RNF123 (UniProt Q5XPI4) | -0.013 | -0.029 | -0.015 | -0.04 | -0.068 | -0.122 | 0.029 | 0.039 | -0.002 | 0.011 | 0.012 | -0.013 | -0.059 | 0.022 | 0.054 | -0.046 | -0.006 | 0.04 | 0.019 | 0.01
5 | RBM23 isoform 2 (UniProt Q86U06) | 0.056 | -0.053 | -0.076 | 0.044 | -0.008 | 0.272 | 0.053 | 0.489 (active) | -0.114 | 0.083 | 0.172 | 0.021 | -0.004 | -0.065 | -0.061 | -0.047 | -0.168 | -0.024 | -0.056 | 0.021
6 | SCAF1 (UniProt Q9H7N4) | -0.06 | -0.107 | -0.011 | 0.017 | -0.337 | -0.074 | -0.023 | 0.052 | -0.27 | -0.096 | -0.053 | 0.115 | -0.018 | -0.13 | -0.042 | -0.019 | -0.06 | -0.028 | -0.014 | 0.1
7 | SAR1A (UniProt Q9NR31) | 0.101 | 0.191 | -0.056 | 0.033 | 0.002 | 0.341 | 0.027 | 0.504 (active) | -0.022 | 0.156 | 0.145 | 0.164 | 0.017 | -0.009 | 0.01 | 0.095 | -0.172 | -0.055 | -0.154 | -0.045
8 | RNPS1 (UniProt Q15287) | 0.025 | 0.044 | 0.254 (active) | -0.02 | 0.038 | 0 | 0.042 | -0.057 | -0.009 | -0.001 | 0.025 | -0.047 | 0.044 | -0.035 | 0.034 | 0.239 (active) | -0.056 | 0.029 | 0.018 | -0.033
9 | RAB21 (UniProt Q9UL25) | -0.028 | -0.053 | -0.001 | 0.208 | -0.087 | -0.112 | -0.013 | -0.055 | -0.059 | -0.09 | 0.069 | -0.036 | 0.043 | -0.017 | -0.022 | -0.023 | -0.051 | 0.019 | -0.017 | -0.007
10 | RPS18 (UniProt P62269) | -0.046 | 0.006 | -0.028 | -0.186 | -0.019 | 0.071 | 0.008 | 0.026 | -0.004 | 0.094 | 0.004 | -0.02 | -0.009 | -0.039 | -0.018 | 0 | 0.031 | -0.018 | 0.014 | -0.006
11 | SASS6 (UniProt Q6UVJ0) | 0.001 | -0.056 | -0.01 | 0.099 | -0.018 | -0.076 | 0.004 | -0.01 | -0.032 | -0.054 | -0.032 | 0.01 | -0.083 | 0.017 | 0.008 | -0.045 | -0.03 | 0.03 | 0.044 | 0.003
12 | RNF113A (UniProt O15541) | 0.012 | 0.021 | 0.024 | -0.072 | -0.009 | 0.068 | 0.002 | 0.016 | 0 | 0.034 | 0.003 | -0.004 | -0.015 | 0.007 | 0.04 | 0.063 | -0.019 | -0.068 | -0.005 | -0.002
13 | RPTOR (UniProt Q8N122) | -0.001 | -0.024 | -0.056 | -0.044 | -0.024 | -0.097 | 0.019 | 0.025 | -0.057 | 0.009 | -0.005 | -0.035 | -0.041 | -0.016 | 0.011 | -0.057 | 0.014 | 0.047 | 0.006 | -0.041
14 | SEC13 isoform 3 (UniProt P55735) | 0 | 0.023 | 0.058 | 0.417 (active) | 0.02 | -0.076 | 0.01 | -0.031 | -0.016 | -0.068 | -0.02 | 0.038 | -0.01 | 0.031 | 0.02 | 0.079 | -0.014 | 0.006 | 0.006 | -0.006
15 | RPS6KB1 (UniProt P23443) | 0.009 | 0.075 | 0.16 | -0.104 | 0.001 | 0.051 | 0.022 | -0.05 | 0.006 | 0.177 | -0.034 | 0.077 | -0.003 | 0.001 | 0.003 | -0.049 | -0.008 | 0.035 | -0.014 | 0.405 (active)
16 | RAF1 isoform 2 (UniProt P04049) | 0.077 | 0.014 | -0.047 | 0.046 | -0.014 | -0.118 | 0.025 | 0.025 | -0.004 | -0.016 | 0.054 | -0.005 | 0.169 | -0.094 | -0.022 | -0.06 | -0.036 | 0.063 | -0.021 | -0.008
